A number with no mark means an inactive call. Results filed as inconclusive are left out. Activity calls are given as the source filed them. Calls come from the whole dose curve; as a rule, active = well fitted curve in the direction sought with a large enough effect; inconclusive = small, poorly fitted or top-dose-only effect, or another doubt; inactive = no such curve, though single readings can be large; an effect the other way counts as inactive or inconclusive. Where a SMILES comes first, the peptide text is derived from it.

The values below come from PubChem BioAssay (NCATS).

Test [1] has as its target Glutathione peroxidase 1 (Homo sapiens) (UniProt P07203). Description: Primary qHTS Assay for Inhibitors of Recombinant Selenoprotein Glutathione Peroxidase 1 (GPX1) (AID 1845191). Note: nearly all actives have a fitted effect of over 65% in size. The procedure, abridged:
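10 nM GPX1 + cpd, 30 min RT; start w/ 1 mM GSH, 0.5 mM cumene hydroperoxide, 0.5 mM NADPH, 100 nM GR, 0.01% BSA; buffer 50 mM Tris-HCl pH 7.5, 2 mM EDTA, 150 mM NaCl; Fl 340/450, 0 & 15 min.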

Test [2] concerns the target Phospholipid hydroperoxide glutathione peroxidase GPX4 (Homo sapiens) (UniProt P36969). Description: Primary qHTS Assay for Inhibitors of Recombinant Selenoprotein Glutathione Peroxidase 4 (GPX4) (AID 1845192). For activity change, negative = inhibition: series mostly up to about 50 µM; % is set by controls: 0 for no effect and ±100 for the full control effect. Note: nearly all actives have a fitted effect of over 65% in size. The procedure, abridged: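 NADPH consumption, followed by fluorescence at 340/450 nm between 0 and 15 min, reports GPX4 activity via coupled glutathione reductase (100 nM). Enzyme 200 nM was pre-exposed to compound 30 min; 0.5 mM cumene hydroperoxide and 1 mM GSH served as substrates.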

For test [3], the target named is Luciferin 4-monooxygenase (Photinus pyralis) (UniProt P08659). Description: Primary firefly luciferase (FLuc) qHTS assay for identification of artifact compounds. (AID 1845220).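 For activity change, negative = inhibition: series mostly up to about 54 µM; plate controls were DMSO vehicle for no effect and no enzyme for full effect.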 Note: nearly all actives have a fitted effect of over 60% in size. Summed up:
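FLuc 10 nM; luciferin 10 uM; ATP 10 uM; Tris-acetate pH 7.6, Mg-acetate 10 mM; 15 min RT preincubation; 5 min reaction; luminescence.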

A short description of test [4]: Primary fluorescence-based thiol-reactive (MSTI) qHTS assay for identification of artifact compounds. (AID 1845221).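 For activity change, negative = thiol reactive: series mostly up to about 54 µM; thiol-reactive compounds lower the probe fluorescence signal.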 Note: nearly all actives have a fitted effect of over 65% in size. Note: potency is the fitted concentration of half-maximal effect. The procedure, abridged: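 Reactivity toward the thiol probe MSTI (4 uM) is scored by fluorescence at Ex/Em 525/598 nm after 1 h at room temperature. Acetyl-MSTI and MSTI define the activity scale.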

Sequence of Phospholipid hydroperoxide glutathione peroxidase GPX4 (Homo sapiens) (P36969 whole entry, looked up): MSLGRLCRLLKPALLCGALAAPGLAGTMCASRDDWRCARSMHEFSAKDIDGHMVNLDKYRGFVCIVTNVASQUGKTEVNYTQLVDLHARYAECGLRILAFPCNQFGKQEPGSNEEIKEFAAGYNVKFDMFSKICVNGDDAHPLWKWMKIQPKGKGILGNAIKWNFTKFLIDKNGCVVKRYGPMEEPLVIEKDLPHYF
Sequence of Glutathione peroxidase 1 (Homo sapiens) (P07203 whole entry, looked up): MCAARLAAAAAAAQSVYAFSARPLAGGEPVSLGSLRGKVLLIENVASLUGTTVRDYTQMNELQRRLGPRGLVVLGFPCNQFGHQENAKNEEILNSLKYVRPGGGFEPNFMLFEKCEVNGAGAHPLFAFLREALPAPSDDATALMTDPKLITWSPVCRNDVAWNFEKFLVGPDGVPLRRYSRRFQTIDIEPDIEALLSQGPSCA

With `O=C(Nc1ccn(Cc2c(F)cccc2C(F)(F)F)n1)c1c(F)cccc1F`, the Potency result in test [1] and in test [2] was “inactive” each time. For the same molecule, the outcome in test [3] is “inactive [at 11.6 µM]”. Further, the activity change, negative = thiol reactive in test [4] is 27.2% [at 11.5 µM].
Regarding `COc1ccc(-n2c(=O)[nH]c3cc(C(=O)NCc4ccc(Cl)cc4)sc3c2=O)nc1OC`, the Potency result in test [1], in test [2], in test [3] and in test [4] was “inactive” each time.
For `NC[C@H]1CCC[C@@H](CNC(=O)[C@@H](Cc2c[nH]c3ccccc23)NC(=O)N2CCC3(C=Cc4ccccc43)CC2)C1`, the Potency entry in test [1], in test [2], in test [3] and in test [4] was “inactive” each time.
Regarding `C/C=C(\C)C(=O)OC[C@H]1O[C@@H](O[C@H]2[C@@H](O[C@H]3O[C@H](COC(=O)/C(C)=C/C)[C@@H](O)[C@H](O)[C@H]3O[C@@H]3O[C@H](COC(=O)/C(C)=C/C)[C@@H](O)[C@H](OC(=O)/C(C)=C/C)[C@H]3O)O[C@H](COC(=O)/C(C)=C/C)[C@@H](O)[C@@H]2O)[C@H](O)[C@@H](O)[C@@H]1O`, the Potency entry in test [1] and in test [2] was “inactive” in each case. Besides, the activity change, negative = inhibition in test [3] is 3.11% [at 11.6 µM]. Further, the activity change, negative = thiol reactive in test [4] is 8.85% [at 11.5 µM].
In the case of `Fc1cccc(CN(C2=NCCN2)c2c(Cl)cccc2Cl)c1`, the Potency result in test [1], in test [2], in test [3] and in test [4] was “inactive” each time.
On to `CC1C2=CC(=O)OC2(O)CC2C1C(O)CC1C(C)(CO)CCCC21C` (centres undefined), for which the Potency entry in test [1], in test [2], in test [3] and in test [4] was “inactive” each time.
As to `Cc1cn(C[C@H](N)C(=O)O)c(=O)n(Cc2ccsc2C(=O)O)c1=O`, the Potency result in test [1], in test [2], in test [3] and in test [4] was “inactive” in each case.
Take `C=C(C)[C@@]1(O)C[C@@]2(C)C(=CC1=O)CC[C@@H](O)[C@@H]2C`: the Potency entry in test [1], in test [2], in test [3] and in test [4] was “inactive” throughout.
For `C[C@@H]1O[C@@H](O[C@H]2[C@@H]3C=CO[C@@H](O[C@@H]4O[C@H](CO)[C@@H](O)[C@H](O)[C@H]4O)[C@@H]3[C@@]3(CO)O[C@@H]23)[C@H](O)[C@H](OC(=O)/C=C/c2ccc(O)c(O)c2)[C@H]1O`, the Potency entry in test [1], in test [2] and in test [3] was “inactive” throughout. For the same molecule, the Potency in test [4] is 562 nM (active).
As for `CC1CCC2C(C)(C)[C@H](O)CC[C@]2(C)C12Cc1c(O)cc3c(c1O2)CN(C(CCC(=O)O)C(=O)O)C3=O` (some centres undefined), the Potency entry in test [1], in test [2], in test [3] and in test [4] was “inactive” throughout.
Take `CCCO[C@@H]1O[C@H](CO)[C@@H](O)[C@H](O)[C@H]1O[C@@H]1OC[C@@H](O)[C@H](O)[C@H]1O`: the Potency result in test [1], in test [2], in test [3] and in test [4] was “inactive” throughout.
`CC1OC(O[C@H]2CC[C@@]3(C)C(CC[C@]4(C)C3CC=C3C5CC(C)(C)CC[C@]5(C(=O)OC5OC(CO)C(OC6OCC(OC7OCC(O)C(O)C7O)C(O)C6O)C(O)C5O)CC[C@]34C)C2(C)C)C(O)C(O)C1OC1OC(CO)C(O)C(OC2OC(CO)C(O)C(O)C2O)C1O` (some centres undefined): the Potency result in test [1] and in test [2] was “inactive” each time. In addition, the outcome in test [3] was “inactive [at 11.6 µM]”. Also, in test [4], the activity change, negative = thiol reactive is 250% [at 11.5 µM].
`C=CC(C)(CC/C=C(\C)C(=O)OC[C@H]1O[C@@H](OC(C)(C=C)CC/C=C(\C)C(=O)O[C@H]2[C@H](O)[C@@H](O)[C@H](OC(C)(C=C)CC/C=C(\C)C(=O)O)O[C@@H]2CO)[C@H](O)[C@@H](O)[C@@H]1O)O[C@@H]1O[C@H](CO)[C@@H](O)[C@H](O)[C@H]1O` (some centres undefined): the Potency result in test [1] and in test [2] was “inactive” in each case. The outcome in test [3] was “inactive [at 11.6 µM]”. Moreover, the activity change, negative = thiol reactive in test [4] is 79.7% [at 11.5 µM].
As to `COC(=O)C[C@@H]1C(C(=O)O)=CO[C@@H](O[C@@H]2O[C@H](CO)[C@@H](O)[C@H](O)[C@H]2O)/C1=C\COC(=O)/C=C/c1ccc(O)c(OC)c1`, the Potency result in test [1], in test [2], in test [3] and in test [4] was “inactive” in each case.
As to `CC1(C)CC[C@]2(C(=O)O)CC[C@]3(C)C(=CCC4[C@@]5(C)CC[C@H](O[C@@H]6O[C@H](C(=O)O)[C@@H](O)[C@H](O[C@@H]7O[C@H](CO)[C@H](O)[C@H](O)[C@H]7O)[C@H]6O[C@@H]6O[C@H](CO)[C@@H](O)[C@H](O)[C@H]6O)C(C)(C)C5CC[C@]43C)[C@@H]2C1` (some centres undefined), the Potency entry in test [1] and in test [2] was “inactive” throughout. In test [3], the activity change, negative = inhibition is -14.9% [at 6.45 µM]. Moreover, the activity change, negative = thiol reactive in test [4] is 227% [at 6.41 µM].
Consider `CN(C)C(=O)C(O)C(Cc1ccccc1)NC(=O)c1cc2cc(Cl)ccc2[nH]1` (centres undefined), for which the Potency entry in test [1], in test [2], in test [3] and in test [4] was “inactive” each time.
Consider `CC1(O)CC(O)C2C(C(=O)O)=COC(OC3OC(CO)C(O)C(O)C3OC(=O)/C=C/c3ccc(O)cc3)C21` (centres undefined), for which the Potency result in test [1], in test [2] and in test [3] was “inactive” throughout. Also, the Potency in test [4] is 4120 nM (active).
On to `COC(=O)C1=CO[C@@H](O[C@@H]2O[C@H](CO[C@@H]3O[C@H](CO)[C@@H](O)[C@H](O)[C@H]3O)[C@@H](O)[C@H](O)[C@H]2O)[C@@H]2C(CO)=CC[C@H]12`, for which the Potency result in test [1], in test [2], in test [3] and in test [4] was “inactive” throughout.
As for `CC1(C)CC[C@]2(C(=O)O[C@@H]3O[C@H](CO)[C@@H](O)[C@H](O)[C@H]3O)CC[C@]3(C)C(=CCC4[C@@]5(C)C[C@@H](O)[C@H](O)[C@@](C)(CO)C5[C@H](O)C[C@]43C)C2C1` (some centres undefined), the Potency entry in test [1], in test [2], in test [3] and in test [4] was “inactive” throughout.
Turning to `CNc1nc(C)nc(N[C@H]2CCC[C@@H](C(=O)NCc3ccc(C#N)cc3C(F)(F)F)C2)n1`, the Potency result in test [1], in test [2], in test [3] and in test [4] was “inactive” throughout.
As for `CC(=O)NC(Cc1ccccc1)C(=O)NC(C(=O)O)C(C)C` (stereo not drawn) (Ac-Phe-Val-OH; configuration not given here), the Potency entry in test [1], in test [2], in test [3] and in test [4] was “inactive” throughout.
